From PubChem
This is a sample that favours compounds with a hit; in the whole collection about 2.2% have one here.
aSyn UTR inh: MLPCN primary screen, SNCA 5' untranslated region; AID 1813; 300,000 compounds, 0.82% hits; alpha-synuclein 5'UTR reporter, inhibitor activity; inhibition, % (tested at 7.5 µM); in the data active = inhibition above about 60%;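 note: H4 neuroglioblastoma cells stably carrying SNCA 5'UTR luciferase fusion; 0% = DMSO wells and 100% = positive control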
BaF3 parental: reduces parental Ba/F3 cell viability, JAK2V617F counter-screen. inhibition, % at 5.6 µM. 220,000 compounds, 1.1% hits. CellTiter-Glo ATP luminescence. AID 1486;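 active = inhibition above a per-campaign cutoff, the mean inhibition of all tested compounds plus 3 SD, cut at about 27% in these data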;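 note: 0% = DMSO wells and 100% = JAK Inhibitor I control wells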
APP 5UTR inh: APP translation inhibition | SH-SY5Y APP 5'UTR-luciferase reporter, luminescence | inhibition, % at 2 µM | 190,000 compounds, 0.82% hits | AID 1285;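 active = inhibition above a set limit, derived from the sample mean plus 3 SD, cut at about 45% in these data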
Ba/F3 V617F tox: loss of viability in JAK2V617F-driven Ba/F3 cells; AID 1446; inhibition, % at 5.6 µM; Ba/F3 EpoR-JAK2V617F viability, ATP luminescence; 220,000 compounds, 1.1% hits;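 active = inhibition above the campaign mean plus 3 SD over all tested compounds, cut at about 24% in these data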;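 note: cytokine-independent growth of Ba/F3 cells driven by EpoR plus mutant JAK2; 0% = DMSO-treated cells and 100% = JAK inhibitor I control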
KLF5 inh: suppresses KLF5 promoter-driven expression | DLD-1 KLF5 promoter-luciferase reporter, luminescence | inhibition, % at 5 µM | 290,000 compounds, 0.23% hits;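 active = inhibition above a per-plate limit of that plate's mean compound inhibition plus 3 SD, cut at about 60% in these data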;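 note: 0% = DMSO wells and 100% = LY294002 at 200 µM; higher means less KLF5 promoter-driven luciferase light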
IEC-6 tox: counter-screen for KLF5 inhibitors: cytotoxicity in IEC-6 cells | IEC-6 cytotoxicity, luminescence viability | inhibition, % at 5 µM | 290,000 compounds, 0.78% hits; in the data active = inhibition above about 22%;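 note: 0% = plate median of test compound wells and 100% = cytotoxic reference compound wells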
Starred values were filed as active, the others as inactive.

Results for CC(C(=O)c1ccc(-c2ccccc2)cc1)[n+]1cccc(C(N)=O)c1 (stereo unspecified) ?
aSyn UTR inh: 8.5; KLF5 inh: 0.6; IEC-6 tox: -1.8

How did CC(=O)Oc1ccc(C(=O)Nc2ccc(C3(C#N)CCCC3)cc2)cc1 do in these assays?
aSyn UTR inh: -142.1; KLF5 inh: -70.9; IEC-6 tox: 7.8

What do the screens show for `CC1CCc2nc(NC(=O)C3COc4ccccc4O3)sc2C1` (stereo unspecified)?
aSyn UTR inh: 63.1*; BaF3 parental: 9.7; APP 5UTR inh: -167.8; Ba/F3 V617F tox: 1.7; KLF5 inh: -26.0; IEC-6 tox: 2.7

Results for CNC(=O)C(Sc1ccccc1)c1ccccc1 (stereo unspecified) ?
aSyn UTR inh: -13.1; BaF3 parental: 3.5; APP 5UTR inh: 48.9*; Ba/F3 V617F tox: 2.1; KLF5 inh: -9.2; IEC-6 tox: -0.2

Results for Clc1ccc(-c2nc(C3CCCCC3)no2)cc1 ?
aSyn UTR inh: -159.9; BaF3 parental: 3.2; APP 5UTR inh: -108.3; Ba/F3 V617F tox: 1.6; KLF5 inh: -18.1; IEC-6 tox: -6.3

Results for O=C(CSc1nnc(-c2ccc(Br)cc2)o1)Nc1cccc(C(=O)O)c1 ?
aSyn UTR inh: 97.9*; KLF5 inh: 56.1; IEC-6 tox: -2.7

How did Cc1csc(SCC(=O)NC(C)C2CC3CCC2C3)n1 (stereo unspecified) do in these assays?
aSyn UTR inh: -11.1

Results for CCc1nc(SCC(=O)Nc2ccc(OC)cc2[N+](=O)[O-])n[nH]1 ?
aSyn UTR inh: -5.1; BaF3 parental: 0.9; Ba/F3 V617F tox: -0.2; KLF5 inh: -27.1; IEC-6 tox: 4.7

Results for O=C(Nc1ccc2oc(=O)ccc2c1)c1ccc(-c2cccc([N+](=O)[O-])c2)o1 ?
aSyn UTR inh: 91.5*; BaF3 parental: -0.7; Ba/F3 V617F tox: 10.1; KLF5 inh: 22.2; IEC-6 tox: 6.1

How did Clc1ccc(-c2cnc3n2CCCCC3)cc1 do in these assays?
aSyn UTR inh: -8.3; BaF3 parental: 5.0; APP 5UTR inh: -7.0; Ba/F3 V617F tox: 1.9; KLF5 inh: -25.1; IEC-6 tox: 3.6

Results for O=C(CSCc1ccc([N+](=O)[O-])cc1)N/N=C/c1ccncc1 ?
aSyn UTR inh: -5.4; BaF3 parental: 83.8*; APP 5UTR inh: -7.9; Ba/F3 V617F tox: 2.1; KLF5 inh: -26.7; IEC-6 tox: -2.1

Results for CC(=O)c1ccc(N2CCN(C(=S)Nc3cccc(F)c3)CC2)cc1 ?
aSyn UTR inh: 12.5; BaF3 parental: 30.3*; APP 5UTR inh: -8.0; Ba/F3 V617F tox: 41.4*; KLF5 inh: -15.7; IEC-6 tox: -2.6

How did O=C(COc1ccccc1-c1ccccc1)N/N=C/c1ccncc1 do in these assays?
aSyn UTR inh: 18.7; BaF3 parental: -0.4; APP 5UTR inh: -19.0; Ba/F3 V617F tox: -4.1; KLF5 inh: 2.5; IEC-6 tox: 1.7

Results for O=C(CCCOc1ccc(Cl)cc1)N1CCCCC1 ?
aSyn UTR inh: -50.7; BaF3 parental: 5.5; APP 5UTR inh: -10.1; Ba/F3 V617F tox: 3.2; KLF5 inh: -57.2; IEC-6 tox: -1.9

What do the screens show for `Oc1ccc(CNc2ccc(F)cc2)c2cccnc12`?
aSyn UTR inh: 75.6*; BaF3 parental: 3.8; APP 5UTR inh: 3.5; Ba/F3 V617F tox: 1.6; KLF5 inh: -26.8; IEC-6 tox: -2.9

Results for Cc1ccc(C(=O)/C=C\C(=O)c2ccc(C)cc2)cc1 ?
aSyn UTR inh: -63.3; BaF3 parental: 3.1; APP 5UTR inh: 88.0*; Ba/F3 V617F tox: -2.2; KLF5 inh: -7.8; IEC-6 tox: -3.3

How did Cc1csc2ncc(C(=O)N3c4ccccc4CC3C)c(=O)n12 (stereo unspecified) do in these assays?
aSyn UTR inh: -24.0; BaF3 parental: 38.5*; APP 5UTR inh: -2.3; Ba/F3 V617F tox: -1.7; KLF5 inh: -24.2; IEC-6 tox: 4.0

Results for CCN1CCCC1CNC(=O)c1ccc(N2CCOCC2)c(NS(=O)(=O)c2ccc(OC)cc2)c1 (stereo unspecified) ?
aSyn UTR inh: -11.1; BaF3 parental: -1.4; APP 5UTR inh: -0.3; Ba/F3 V617F tox: -2.0; KLF5 inh: 4.8; IEC-6 tox: 2.3

How did COc1cc(CC(=O)Nc2ccc(S(=O)(=O)NC3=NCCCCC3)cc2)cc(OC)c1OC do in these assays?
aSyn UTR inh: -12.3; BaF3 parental: 1.4; APP 5UTR inh: -7.2; Ba/F3 V617F tox: -0.8; KLF5 inh: -9.7; IEC-6 tox: -3.6
